# According to PubChem BioAssay (NCI):
# The panel holds about 83,000 compounds, 20% with a hit somewhere; the sample as a whole holds those more often.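 Negative percent growth values reflect cell death: -40 means 40% of the cells present at the start died, and -100 means all died.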 Unmarked numbers belong to inactive results. Active and inactive are the calls of the source.
# System: SK-MEL-2 melanoma
# Assay: NCI-60 one-dose screen, 48 h (100 = growth as untreated, 0 = no growth, -100 = all killed)
# Conditions: 10 µM unless noted
# Protocol: Growth inhibition of the SK-MEL-2 human tumor cell line is measured as a screen for anti-cancer activity. Cells are grown in 96 well plates and exposed to the test compound for 48 hours. Compounds are tested at a single concentration, which is 10^-5 M for most compounds. The reported endpoint is percent growth (GI% or GIPRCNT), where numbers from 0 - 100% represent growth inhibition, and numbers from -100% - 0 represent cell death. For example, a value of 40 represents 60% growth inhibition. A value of 0 means no net growth occurred over the course of the experiment. A value of -40 indicates 40% of cells at the beginning of the experiment died by the end of the experiment. A value of -100 means all cells are dead at the end of the experiment.
# NCI-60 Human Tumor Cell Lines Screen was performed using the standard one-dose NCI protocol, which is described in more detail at https://dtp.cancer.gov/discovery_development/nci-60/default.htm.
# Compounds with GIPRCNT values below 10 were considered active. Activity score was based on GIPRCNT using the following formula: […]
# Score is 0 for GIPRCNT values of 100 or above, 50 for GIPRCNT values of 0, and 100 for GIPRCNT values of -100.
row,SMILES,growth
1,Cc1c(N(C)CS(=O)(=O)O)c(=O)n(-c2ccccc2)n1C,106%
2,CCCCCCCCCCC[C@@H](C[C@H]1OC(=O)[C@H]1CCCCCC)OC(=O)[C@@H](CC(C)C)NC=O,55.9%
3,CC(=O)c1ccc2c3c(n(C)c2c1)CCCC3,104%
4,O=C(/C=C/c1cccnc1)/C=C/c1cccnc1,64.1%
5,Nc1ccc2c(c1)/C(=N/O)c1cc([N+](=O)[O-])ccc1-2,96.9%
6,Cc1cc([N+](=O)[O-])c(C)cc1C(=O)O,114%
7,Cn1cc(-c2csc(-c3cn(C)c4ncccc34)n2)c2cc(Br)cnc21,111%
8,CC1CC(C)/C(=N/NC(N)=O)C(C(O)CC2CCC(=O)NC2=O)C1 (stereo not given),33.8%
9,CC(C)c1ccc(C(=O)Nc2sc3c(CN(C)C)c(O)ccc3c2C(N)=O)cc1,96.4%
10,CCC1(c2ccccc2)Oc2ccccc2-n2c(C#N)c3ccccc3c2C1=O (stereo not given),103%
11,C/C(=N\N1CC(=O)NC1=O)c1ccc([N+](=O)[O-])o1,106%
12,O=C1C[C@@H]2/C(=C(O)\C=C\c3ccccc3)C(=O)C=C[C@@H]2O1,-35% (active)
13,COC(=O)c1ccc2c(c1)nc(-c1ccc(O)c(OC)c1)n2-c1cc(C(C)(C)C)[nH]n1,92.3%
14,ClC1=C(Cl)C(Cl)=C(Cl)C1=Cc1ccc(Cl)cc1,99.7%
15,COc1cc2c(cc1OCCCCCn1c(-c3ccc(OCc4ccccc4)cc3)nc3cc(N4CCOCC4)ccc31)N=C[C@@H]1CCCN1C2=O,-40% (active)
16,COc1ccc(/C=N/NC(=O)c2ccc(S(C)(=O)=O)cc2)cc1OC,91%
17,COc1ccc(-c2nn(-c3ccccc3)cc2/C=C2\SC(=S)N(CCc3ccc(O)cc3)C2=O)cc1,95%
18,Cc1ccc(NC(=O)Nc2ccc(-c3cccnc3)cc2N2CCC(CO)CC2)cc1,33.7%
19,COc1cccc(CCC2C(=O)CCCC2=O)c1,112%
20,CC(=O)Oc1ccc(C23c4ccccc4C2(OC(C)=O)c2cc(OC(C)=O)ccc23)cc1 (stereo not given),97.9%

row,SMILES,growth
1,CCN(CC)c1ccc(C(O)C2=CC(=O)c3ccccc3C2=O)cc1 (stereo not given),-27.9% (active)
2,O=C(COC(=O)[C@H](C[Se][Se]C[C@H](NC(=O)c1ccc(Br)cc1F)C(=O)OCC(=O)c1ccc(F)cc1)NC(=O)c1ccc(Br)cc1F)c1ccc(F)cc1,-58.9% (active)
3,CN(CCOc1ccc(CC2SC(=O)NC2=O)cc1)c1ccccn1 (stereo not given),117%
4,COc1cc(C2=NN(C(C)=O)C(c3ccc(OC(C)=O)cc3OC(C)=O)O2)c(OC(C)=O)c2ccccc12 (stereo not given),24.9%
5,COc1ncc(-c2ccc3nccc(C#CCN4CCN(S(C)(=O)=O)CC4)c3c2)cc1NS(=O)(=O)c1ccc(F)cc1F,0.951% (active)
6,C=CCCCCCCCCC(=O)[O][Sn]([CH2]CCC)([CH2]CCC)[CH2]CCC,-71.2% (active)
7,CCCCCCOc1ccc(/C=N/NC(N)=S)cc1,69.6%
8,NC(=O)N/N=C/c1ccc(Br)o1,99.6%
9,Cc1cc2c(C#N)n3c(c2cc1C)C(=O)C(c1ccccc1)Oc1ccccc1-3 (stereo not given),45.2%
10,Fc1ccc(-c2nnc(/C=C/c3cn(-c4ccccc4)nc3-c3ccccc3)o2)cc1,103%
11,Cc1cc(C)n(C(=O)c2nn(-c3ccc(Cl)cc3)cc2O)n1,88.3%
12,O=C(NCCCO)c1cc(Cl)ccc1O,-19% (active)
13,COC1=CC(c2ccc[nH]2)=N/C1=C\c1[nH]c(C)c(C(=O)CCC(=O)Oc2ccc3c(c2)CCC2C3CC[C@]3(C)C(=O)CC[C@@H]23)c1C (stereo not given in full),91.3%
14,CCSc1nnc2n(Cc3ccccc3)c(=O)c3c(C)c(C(N)=O)sc3n12,102%
15,COc1cc(C2NC(c3ccc(Cl)cc3)C(C)/C(=N/NC(N)=S)C2C)cc(OC)c1OC (stereo not given),83.6%
16,NC(=O)c1ccccc1NC(=O)c1ccccc1Cl,129%
17,Nc1c2ccccc2nc2ccccc12 (tested in a mixture with another compound),-5.63% (active)
18,N#Cc1c2ccccc2c2n1-c1ccccc1OC(c1ccccc1)C2=O (stereo not given),59.9%
19,CC(C)COCC(CN(Cc1ccccc1)c1ccccc1)N1CCCC1 (stereo not given),77.2%
20,COc1cc(OC)c2sc(-c3ccc(-n4cncc4-c4ccc(N)cc4)cc3)nc2c1,97.6%
